# Compound activity (PubChem BioAssay)
# HCV inh: inhibitors of hepatitis C virus infection; 3.4% of 340,000 active; Huh7.5.1 HCVcc-Cre infection, luciferase reporter, 44 h; Potency, µM (doses to about 41.8 µM), inactives show at the top dose activity change, negative = inhibition, usual class: inhibitors; AID 651820; active means well fitted inhibition curve with a large enough effect; inconclusive means small, poorly fitted or top-dose-only effect, or another doubt; inactive means no such curve, though single readings can be large or run the other way; further: potency means the concentration at half of the fitted maximal effect
#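 Whole-lifecycle infectious HCVcc-Cre system; cells 1,000/well, compound then virus (~0.5 moi) added 4 h after plating, 44 h culture. Luciferase read 15 sec following 15 min substrate incubation, room temp.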
# VACV Venus inh: inhibitors of vaccinia virus (Venus reporter); Vaccinia virus Venus reporter expression, fluorescence; Potency, µM (doses to about 36.5 µM), for inactives: top-dose activity change, negative = inhibition, actives largely listed as inhibitors; 0.46% of 330,000 active; calls by dose curve; tested in A549 cells; further: potency means the concentration at half of the fitted maximal effect; nearly all actives have a fitted effect of over 30% in size
# HCMV antiviral: blocks human cytomegalovirus replication; HFF cells, HCMV-luciferase reporter, 72 h; active compounds read low; activity change, negative = inhibition, % at 57.5 µM; 4.5% of 410,000 active; AID 1259415; in the data active means activity change below about -60%; inconclusive means no clear call, values can overlap the other calls; inactive means above about -39%
#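 Two-dose cell screen: HFF monolayers treated with compounds and infected with luciferase-expressing HCMV at 1 PFU/cell, 72 h at 37C, then lysed for luciferase measurement.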
# FMDV inh: blocks foot and mouth disease virus; FMDV antiviral cell-based qHTS; Potency, µM (highest dose often 57.9 µM), without a hit: at the top dose activity change, negative = inhibition, hits mostly inhibitors; 1.2% of 410,000 active; AID 1159524; calls by dose curve; tested in HEK293T cells; further: read-out not given here; potency means the concentration at half of the fitted maximal effect; nearly all actives have a fitted effect of over 45% in size
# Vaccinia mCherry: inhibitors of vaccinia virus infection (mCherry reporter signal); Vaccinia virus mCherry reporter infection, fluorescence; Potency, µM (top dose mostly 36.5 µM), inactives show at the top dose activity change, negative = inhibition, usual class: inhibitors; 0.63% of 310,000 active; AID 720579; calls by dose curve; tested in A549 cells; further: potency means the concentration at half of the fitted maximal effect; nearly all actives have a fitted effect of over 35% in size
# An asterisk follows results filed as active; i = inactive; ? = inconclusive; · = no result shown; + = active, no number; ! = not active in a repeat; [ ] = another dose, or the depositor's remark. Rows were chosen to be rich in hits. Some 7.3% of all compounds tested hit in one or more screens of this group. On the % scale 0 is the no-effect control and ±100 the full control effect.
SMILES,HCV inh,VACV Venus inh,HCMV antiviral,FMDV inh,Vaccinia mCherry
CCN(CC)C(=O)c1ccc2nc3ccccc3nc2c1,-5.3%,?,-95.0*,45.1%,2.24µM*
CCCSC1=C(C#N)C(c2ccc(OC)cc2)C2=C(CC(C)(C)CC2=O)N1 (configuration not stated),?,5.9%,-8.2,0.5%,5.0%
CCC(=O)Nc1cccc(C(=O)/C=C/c2ccccc2)c1,-26.2%,-18.9%,-104.5*,17.8µM*,·
COc1ccc(CN2C(=O)N(c3ccc(F)cc3)C(=O)C2CC(=O)Nc2cc(OC)cc(OC)c2)cc1 (configuration not stated),·,-7.4%,?,-9.0%,-9.6%
CCCCCn1c(=O)[nH]c2cc(C(=O)N3CCN(Cc4ccc5c(c4)OCO5)CC3)ccc2c1=O,2.82µM*,?,-76.3*,?,-14.6%
Cc1cc(NCCCN2CCOCC2)n2ncc(-c3ccc(Cl)cc3)c2n1,12.6µM*,·,55.4,27.9%,·
CSc1nc(-c2ccc(C)cc2)nc(C(Cl)Cl)n1,3.16µM*,·,·,-3.7%,·
COc1cccc(C(=O)NCCS(=O)(=O)N2CCc3ccccc3C2)c1,2.6%,-9.0%,-6.6,-11.5%,-0.4%
Oc1ccccc1CNc1cnc2ccccc2c1,?,-19.7%,-16.0,-5.2%,-28.2%
Cc1cccc(N2CCN(C(=O)Cn3c(=O)c4cccn4c4ccc(F)cc43)CC2C)c1 (configuration not stated),·,-6.6%,2.3,?,-14.2%
COc1ccc(C#Cc2ccc3c(c2)O[C@@H](CN(C)C(=O)Nc2cccc(OC)c2)[C@H](C)CN([C@@H](C)CO)S3(=O)=O)cc1,·,?,-34.8,35.4%,-16.1%
C=CCN1C(=O)NC(=O)/C(=C/C=C/c2ccccc2)C1=O,20.6%,20.6%,-112.0*,?,-13.3%
Cc1ccccc1NS(=O)(=O)c1ccc(Br)s1,·,-8.9%,15.8,15.6%,-4.3%
CCCC(=O)Nc1ccc2c(c1)c1ccccc1n2CC,?,?,?,-15.7%,-10.6%
COc1cc(NC(=O)CN2C(=O)C(c3ccc(Cl)cc3)=NC23CCCCC3)cc(OC)c1,·,-17.9%,-92.5*,-25.7%,-21.6%
Fc1ccc2[nH]c3c(NCc4ccccc4)ncnc3c2c1,7.94µM*,?,-85.4*,?,?
OC(CN(c1ccccc1)c1ccccc1)Cn1cnc2ccccc21 (configuration not stated),?,?,?,31.6µM*,·
CC(=O)ON(C(C)=O)c1ccc(/C=C2\C=Cc3ccccc32)cc1,·,-6.0%,·,·,-12.8%
COc1ccc(C(=O)CSc2nnc(-c3cc4ccccc4cc3O)n2Cc2ccco2)cc1,11.2µM*,-15.7%,-25.4,?,-22.2%
CCN1CCN(CCNC(=O)c2ccc3nc(-c4cccc(C)c4)c(-c4cccc(C)c4)nc3c2)CC1,?,·,-108.8*,-18.9%,·
CCc1nn(CC(=O)N2CCC(C)CC2)c(=O)c2cc3occc3n12,·,-4.6%,-10.7,-14.9%,-19.9%
Cc1cccc(N2CCN(C(=O)CN3C(=O)COc4ccc(S(=O)(=O)N5CCCCCC5)cc43)CC2)c1C,·,-17.9%,-73.2*,-22.1%,-14.9%
Cc1ccc(OCCn2c(=O)n(C)c3ccccc32)cc1,11.2µM*,1.4%,100.8,47.2%,-8.6%
COc1cc(C(=O)Nc2cccc(OCc3cc(=O)n4c(C)csc4n3)c2)cc(OC)c1OC,·,1.5%,11.0,-25.5%,-3.2%
COCCNC(C)(CCCCC(=O)O)c1nnnn1-c1c(C)cccc1Cl (configuration not stated),·,·,-9.0,·,·
SMILES,HCV inh,VACV Venus inh,HCMV antiviral,FMDV inh,Vaccinia mCherry
Cc1ccc(C)c(OCC(O)CN2CCC(Cc3ccccc3)CC2)c1 (configuration not stated),10.9%,·,-111.5*,?,·
Cc1cc(C)c2c(CC(=O)NC3CCS(=O)(=O)C3)coc2c1 (configuration not stated),-3.1%,·,+,-14.5%,·
CCOC(=O)c1[nH]c2c(c1Cc1ccccc1)C(=O)CC(c1ccccc1)C2 (configuration not stated),·,-3.7%[7.34 µM],-39.1,16.7%,-8.9%[7.34 µM]
O=C(c1ccc2c(Cl)c3c(nc2c1)CCCC3)N1CCN(c2ccccc2F)CC1,·,-6.0%,-28.4,-8.4%,-7.2%
CCOc1ccc(NC(=O)C2CCCN(S(=O)(=O)c3ccc4c(c3)CCCN4C(C)=O)C2)cc1 (configuration not stated),?,·,-29.4,-14.7%,·
CCSc1ncc(Cl)c(C(=O)N(Cc2ccc(N(C)C)cc2)Cc2ccco2)n1,·,-24.4%,-8.0,?,-2.6%
Cc1ccccc1CN1[C@H](C)[C@H](c2ccccc2)OCCS1(=O)=O,·,-16.3%,·,·,-26.3%
Cc1nc(N)nc(N)c1-c1ccc(Cl)c(Cl)c1,?,1µM*,-97.6*,-23.4%,1µM*
Cc1nn(-c2ccccc2)c2sc(C(=O)NC3CCCCC3)cc12,2.51µM*,-15.8%,-15.0,·,i
C=CCNc1ccc2c(c1)OC[C@H](Cc1ccccc1)NS2(=O)=O,·,·,-22.0,·,·
COc1cc(=O)n2c(c1C(=O)NCc1ccco1)CCN(Cc1cc3ccccc3[nH]1)CC2,·,-16.1%,·,-10.6%,i
COc1c(Br)cc(Br)cc1/C=N/NC(=O)c1cccnc1,-17.4%,·,74.6,-15.3%,·
Cc1ccc(CCNC(=O)c2cc3c(-c4ccccc4F)nn(C)c3s2)cc1,·,-4.9%,-14.0,-20.2%,-6.1%
COc1ccc2nc(N/C(N)=N/C(=S)Nc3cccc(C)c3)nc(C)c2c1,?,-14.1%,-7.1,-2.0%,·
O=C(CSc1nc2ccccc2c(=O)n1Cc1ccco1)c1ccccc1,?,-13.0%,-69.1*,-18.4%,-3.3%
O=S(=O)(Nc1cccc2cccnc12)c1ccccc1,?,12.6µM*,-100.9*,?,10µM*
Cc1oc(-c2ccccc2NC(=O)C2CCC2)nc1CNC(=O)c1ccc2ccccc2c1,·,5.5%,·,34.1%,-4.1%
Cc1cc(O)c(C)c2c1CC[C@H]1[C@H](C)C(=O)O[C@H]21,·,·,·,-11.4%,·
COc1ccc(CNC(=O)c2cccc(S(=O)(=O)N3CCN(c4ccc(F)cc4)CC3)c2)cc1,7.08µM*,-23.3%,?,-19.9%,-22.2%
Cc1cnc(C)c(-c2cc(F)cc3c2OC(CNC(=O)Cc2c(C)noc2C)C3)n1 (configuration not stated),·,-14.0%,·,-1.9%,i
COc1ccc(Cc2nccc3cc(OC)c(OC)cc23)cc1OC,3.16µM*!,?,-76.5*,17.8µM*,?
O=C(C1CCC(CNS(=O)(=O)c2ccc(Br)s2)CC1)N1CCN(c2ccc(F)cc2)CC1 (configuration not stated),·,-18.8%,-13.5,?,-20.4%
Cc1ccc(C2C3=C(CC(C)(C)CC3=O)NC3=C2C(=O)c2ccccc23)cc1 (configuration not stated),?,?,-64.6*,-25.3%,-21.3%
CCC(C)NC(=O)C1CCN(S(=O)(=O)c2cccnc2)CC1 (configuration not stated),16.8%,12.9%,-75.9*,-19.2%,·
COc1cc(SC)ccc1C(=O)Nc1cccc(C)n1,12.6µM*,-18.4%,30.3,-27.4%,i
